In the supplement of paper PMC10849652:
About 7,900 targets were measured; listed, in parts, are those with a hit and a random draw of the rest. About 0.6% of all pairs of compound and target were hits.

Assays:
Assay in all cases: log2 fold change, soluble protein after heating vs DMSO (PISA); higher = thermal stabilisation; K562 cells, 10 uM, 30 min; active = over 0.2 and 3.5 SD of the protein, either way, in both replicates (recomputed)
[1] = compound: COC1=CC=C(C=C1)CN2C=CC3=C2C=C(C=C3)C(=O)NO
How it was run: (§1)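 K562 cells at 2×10^6 cells/mL were treated for 30 min with 10 μM compound, and aliquots were heated for 3 min over 48°C-58°C before pooling. Extraction used PBS with 0.5% NP-40 at 4°C, and soluble protein was the supernatant after 21,000xg for 90 min, measured by TMTpro 16plex LC-MS/MS with channel sums equalised. Thermal stability values, relative to control samples and from duplicates, are log2 fold changes.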

filanesib = compound: CON(C)C(=O)N1N=C(c2cc(F)ccc2F)S[C@@]1(CCCN)c1ccccc1 [filanesib]
How it was run: as §1

zotarolimus = compound: CO[C@H]1C[C@@H]2CC[C@@H](C)[C@@](O)(O2)C(=O)C(=O)N2CCCC[C@H]2C(=O)O[C@H]([C@H](C)C[C@@H]2CC[C@H](n3cnnn3)[C@H](OC)C2)CC(=O)[C@H](C)/C=C(\C)[C@@H](O)[C@@H](OC)C(=O)[C@H](C)C[C@H](C)/C=C/C=C/C=C/1C [zotarolimus]
How it was run: as §1

idasanutlin = compound: COc1cc(C(=O)O)ccc1NC(=O)[C@@H]1N[C@@H](CC(C)(C)C)[C@](C#N)(c2ccc(Cl)cc2F)[C@H]1c1cccc(Cl)c1F [idasanutlin]
How it was run: as §1

alisertib = compound: COc1cc(Nc2ncc3c(n2)-c2ccc(Cl)cc2C(c2c(F)cccc2OC)=NC3)ccc1C(=O)O [alisertib]
How it was run: as §1

[2] = compound: COc1cc2nc(-c3cc(F)ccc3O)nc(N[C@@H]3CNC[C@H]3C(C)(C)O)c2cc1OC
How it was run: as §1

gefitinib = compound: COc1cc2ncnc(Nc3ccc(F)c(Cl)c3)c2cc1OCCCN1CCOCC1 [gefitinib]
How it was run: as §1

[3] = compound: COc1cccc2cc(-c3nc([C@H]4CC[C@H](C(=O)O)CC4)n4ncnc(N)c34)[nH]c12
How it was run: as §1

lapatinib = compound: CS(=O)(=O)CCNCc1ccc(-c2ccc3ncnc(Nc4ccc(OCc5cccc(F)c5)c(Cl)c4)c3c2)o1 [lapatinib]
How it was run: as §1

pictilisib = compound: CS(=O)(=O)N1CCN(Cc2cc3nc(-c4cccc5[nH]ncc45)nc(N4CCOCC4)c3s2)CC1 [pictilisib]
How it was run: as §1

[4] = compound: CS(=O)(=O)c1ccc(-c2cnc(N)c(C(=O)Nc3ccccc3)n2)cc1
How it was run: as §1

crizotinib = compound: C[C@@H](Oc1cc(-c2cnn(C3CCNCC3)c2)cnc1N)c1c(Cl)ccc(F)c1Cl [crizotinib]
How it was run: as §1

[5] = compound: C[C@@H]1COCCN1C2=NC(=NC(=C2)C3(CC3)S(=O)(=O)C)C4=C5C=CNC5=CC=C4
How it was run: as §1

[6] = compound: C[C@H](C1=CC=C(C=C1)C(=O)NC2=C3C=CNC3=NC=C2)N
How it was run: as §1

duvelisib = compound: C[C@H](Nc1ncnc2nc[nH]c12)c1cc2cccc(Cl)c2c(=O)n1-c1ccccc1 [duvelisib]
How it was run: as §1

gandotinib = compound: Cc1cc(Nc2cc(CN3CCOCC3)c3nc(C)c(Cc4ccc(Cl)cc4F)n3n2)n[nH]1 [gandotinib]
How it was run: as §1

tozasertib = compound: Cc1cc(Nc2cc(N3CCN(C)CC3)nc(Sc3ccc(NC(=O)C4CC4)cc3)n2)n[nH]1 [tozasertib]
How it was run: as §1

[7] = compound: Cc1cc(SCc2sc(-c3ccc(C(F)(F)F)cc3)nc2C)ccc1OCC(=O)O
How it was run: as §1

doramapimod = compound: Cc1ccc(-n2nc(C(C)(C)C)cc2NC(=O)Nc2ccc(OCCN3CCOCC3)c3ccccc23)cc1 [doramapimod]
How it was run: as §1

ispinesib = compound: Cc1ccc(C(=O)N(CCCN)[C@@H](c2nc3cc(Cl)ccc3c(=O)n2Cc2ccccc2)C(C)C)cc1 [ispinesib]
How it was run: as §1

Measured: log2 fold change

LIMD1 (UniProt Q9UGP4)
Chain of UniProt Q9UGP4 (Q9UGP4 whole entry, looked up): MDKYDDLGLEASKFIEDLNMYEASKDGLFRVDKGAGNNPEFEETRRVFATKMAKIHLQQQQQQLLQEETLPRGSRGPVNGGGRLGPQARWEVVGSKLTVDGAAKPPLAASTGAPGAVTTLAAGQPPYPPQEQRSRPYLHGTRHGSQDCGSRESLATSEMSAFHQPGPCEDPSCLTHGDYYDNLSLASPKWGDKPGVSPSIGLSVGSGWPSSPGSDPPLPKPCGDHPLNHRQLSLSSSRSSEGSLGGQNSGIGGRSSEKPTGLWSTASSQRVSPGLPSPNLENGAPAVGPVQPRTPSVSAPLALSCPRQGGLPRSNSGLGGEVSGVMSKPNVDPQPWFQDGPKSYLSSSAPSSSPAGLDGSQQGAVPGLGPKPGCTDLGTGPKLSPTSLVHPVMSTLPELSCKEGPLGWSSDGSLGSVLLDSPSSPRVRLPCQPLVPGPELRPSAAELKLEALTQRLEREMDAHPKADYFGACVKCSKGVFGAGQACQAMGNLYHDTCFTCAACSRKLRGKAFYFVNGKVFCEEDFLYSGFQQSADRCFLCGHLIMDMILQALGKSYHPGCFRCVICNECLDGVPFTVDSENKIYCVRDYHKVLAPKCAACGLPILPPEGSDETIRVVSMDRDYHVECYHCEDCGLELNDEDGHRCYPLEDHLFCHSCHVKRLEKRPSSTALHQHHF
inactive: [1] 0.027 | filanesib -0.007 | zotarolimus 0.028 | idasanutlin 0.028 | alisertib -0.059 | [2] 0 | gefitinib -0.078 | [3] -0.01 | lapatinib 0.06 | pictilisib -0.043 | [4] -0.03 | crizotinib 0.005 | [5] -0.007 | [6] -0.071 | duvelisib -0.032 | gandotinib 0.011 | tozasertib 0.039 | [7] 0.042 | doramapimod -0.01 | ispinesib 0.008

IMMP1L (UniProt Q96LU5)
Chain of UniProt Q96LU5 (Q96LU5 whole entry, looked up): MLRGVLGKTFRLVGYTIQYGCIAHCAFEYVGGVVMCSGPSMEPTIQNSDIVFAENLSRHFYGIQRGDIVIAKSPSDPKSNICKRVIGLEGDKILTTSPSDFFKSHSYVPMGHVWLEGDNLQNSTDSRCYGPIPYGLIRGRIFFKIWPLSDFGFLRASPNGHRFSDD
inactive: [1] -0.041 | filanesib -0.067 | zotarolimus -0.034 | idasanutlin -0.067 | [2] 0.005 | gefitinib -0.022 | [3] 0.016 | lapatinib -0.062 | [4] 0.024 | crizotinib 0.121 | [5] 0.045 | [6] -0.05 | duvelisib 0.088 | tozasertib -0.058 | [7] 0.012 | doramapimod 0.015 | ispinesib -0.063
active: alisertib -0.252

MAGOHB (UniProt Q96A72)
Chain of UniProt Q96A72 (Q96A72 whole entry, looked up): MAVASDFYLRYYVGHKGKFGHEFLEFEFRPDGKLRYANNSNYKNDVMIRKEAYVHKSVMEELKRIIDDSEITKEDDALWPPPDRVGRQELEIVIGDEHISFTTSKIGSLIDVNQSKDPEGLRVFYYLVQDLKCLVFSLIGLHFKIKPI
inactive: [1] -0.012 | filanesib 0.018 | zotarolimus 0.054 | idasanutlin -0.027 | alisertib 0.011 | [2] 0.144 | gefitinib 0 | [3] 0.024 | lapatinib -0.018 | pictilisib 0.005 | [4] 0.005 | [5] 0.013 | [6] -0.131 | duvelisib 0.039 | gandotinib 0.084 | tozasertib 0.141 | [7] 0.05 | doramapimod -0.016 | ispinesib 0.076
active: crizotinib 0.324

MGST3 (UniProt O14880)
Chain of UniProt O14880 (O14880 whole entry, looked up): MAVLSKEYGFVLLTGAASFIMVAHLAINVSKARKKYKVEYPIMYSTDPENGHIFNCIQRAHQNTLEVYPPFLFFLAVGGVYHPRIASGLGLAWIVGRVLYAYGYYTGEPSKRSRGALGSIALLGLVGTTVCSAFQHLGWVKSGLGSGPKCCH
inactive: [1] -0.021 | filanesib -0.035 | zotarolimus -0.005 | idasanutlin 0.012 | alisertib 0.008 | [2] 0.001 | gefitinib 0.002 | [3] 0.018 | lapatinib -0.009 | pictilisib 0.004 | [4] 0.058 | crizotinib 0.119 | [5] -0.013 | [6] -0.075 | duvelisib -0.002 | gandotinib -0.006 | tozasertib -0.018 | [7] -0.054 | doramapimod -0.031 | ispinesib 0.03
